# High-throughput results from PubChem.
# IL1B cytotox = HUVEC cytotoxicity counter-screen, IL-1B stimulated. HUVEC cell count loss, Hoechst imaging. cell count reduction, % at 2 µM. actives 0.41% (n = 94,000);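 active = cell count reduction more than 3 SD above the screen-wide mean, cut at about 70% in these data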;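 note: normalized per plate to untreated control cells as the no-loss baseline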
# E-sel TNF inh = blocks E-selectin expression induced by TNF alpha. inhibition, % at 2 µM. actives 0.71% (n = 120,000). HUVEC TNFa-induced E-selectin immunofluorescence, high content;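 active = inhibition above the batch mean plus 3 SD, and confirmed as a hit on visual image review, cut at about 43% in these data; inconclusive = passes the inhibition cutoff but fails visual image review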;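 note: 0% = TNF-stimulated DMSO wells and 100% = unstimulated control wells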
# VCAM1 TNFa inh = reduces TNF alpha induced VCAM1 expression in HUVEC | inhibition, % at 2 µM | HUVEC TNFa-induced VCAM-1 immunofluorescence, high-content imaging | actives 0.48% (n = 95,000);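 active = inhibition above the batch mean plus 3 SD, with images confirmed as a hit by eye, cut at about 37% in these data; inconclusive = inhibition above that limit but hit not confirmed in images; inactive = inhibition not above that limit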;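 note: 0% = TNF-stimulated DMSO wells and 100% = unstimulated control wells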
# HUVEC tox TNFa = toxic to HUVEC cells under TNF alpha stimulation. HUVEC TNFalpha-stimulated, Hoechst cell count, imaging. cell count reduction, % at 2 µM. actives 0.17% (n = 93,000). AID 848;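 active = cell count reduction exceeding the screen mean by over 5 SD, scaled to untreated wells per plate, cut at about 78% in these data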;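 note: cells counted after 24 h of TNF alpha exposure following the 1 h pretreatment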
# NFkB transloc inh = blocks IL-1B driven NFkB nuclear translocation in HUVEC cells | actives 0.43% (n = 94,000) | HUVEC IL-1B NFkB p65 nuclear translocation imaging | inhibition, % at 2 µM;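 active = inhibition above about 30% together with a positive call from visual inspection of the well image, limit read from the data; inconclusive = inhibition above a set limit but visual check negative; inactive = inhibition not above a set limit, visual check negative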;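 note: nuclear over cytoplasmic p65 intensity ratio measured by imaging; 0% = IL-1B stimulated DMSO wells and 100% = unstimulated DMSO wells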
# IL1B NFkB pot = enhances IL-1B driven NFkB nuclear translocation; HUVEC IL-1B NFkB p65 nuclear translocation imaging; activation, % at 2 µM; actives 0.3% (n = 94,000);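 active = activation above 40%, about the mean plus 3 SD, also judged a hit on visual image review; inconclusive = activation above 40% but not a hit on visual review; inactive = activation not above 40% and no visual hit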;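 note: percent activation is computed from the nuclear over cytoplasmic p65 intensity ratio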
# Numbers without * were called inactive; ? = inconclusive; . = not tested or not shown. An excerpt weighted towards active compounds, which were near 1.7% of everything screened.
SMILES,IL1B cytotox,E-sel TNF inh,VCAM1 TNFa inh,HUVEC tox TNFa,NFkB transloc inh,IL1B NFkB pot
O=C(CN1CCN(c2cccc(C(F)(F)F)c2)CC1)Nc1cccc(C(F)(F)F)c1,-1,4,-2,3,9,-9
COC(=O)COc1ccc(=O)n(-c2ccccc2)n1,10,-4,.,99*,-13,13
COc1cc(C(=O)OCCNC(=O)c2ccncc2)cc(OC)c1OC,.,62*,.,.,.,.
COC(=O)C(/C=N/OCc1ccc([N+](=O)[O-])cc1)NC(=O)c1cccc(Cl)c1 (stereo unspecified),-11,12,21,-16,-28,28
O=c1c2ccccc2n2c(-c3cccc(F)c3)nnc2n1Cc1ccccc1,.,74*,.,.,.,.
C=C(C)CSc1nc2nc(C)c(Br)cc2[nH]1,-62,13,3,-6,2,-2
COc1cc(NC(=O)c2cc3ccccc3o2)c(OC)cc1Cl,78*,-14,16,-4,100*,-100
Cc1c(C(=O)O)c(-c2ccccc2)nn1-c1ccccc1,95*,-8,-37,.,6,-6
O=C(COC(=O)C1(c2ccccc2F)CCCC1)NC1CCS(=O)(=O)C1 (stereo unspecified),-10,7,95*,1,-12,12
O=C(CSc1ncccc1-c1nc2ccccc2[nH]1)N1CCN(c2ccccc2F)CC1,85*,-9,22,-12,-15,15
Cc1cc(C)cc(CSCC(=O)N/N=C/c2ccc(OCC(=O)NCc3ccco3)cc2)c1,-32,48,0,9,-20,20
COc1ccccc1CNC(=O)CSc1nnc2ccc(-c3cccnc3)nn12,.,84*,.,.,.,.
COc1ccc(/C=N\NC(=O)c2ccc(=O)[nH]n2)cc1O,.,-2,.,.,.,.
O=C1c2cccc3c([N+](=O)[O-])ccc(c23)C(=O)N1c1nccs1,35,44,76*,29,10,-10
CC(C)(C)c1ccc(OCCCNCc2ccccc2)cc1,.,95*,.,.,.,.
c1ccc(-c2ccnc3nc(N4CCN(c5ccccc5)CC4)nn23)cc1,-11,9,1,-14,1,-1
CCOc1cc(/C=C\c2[nH]c(=O)[nH]c(=O)c2[N+](=O)[O-])ccc1OC(C)CC (stereo unspecified),-67,.,-4,17,-48,47*
C/C(=N\N=C\c1ccccc1)c1nnn(-c2nonc2N)c1C,-31,-20,-6,-5,3,-3
O=C(Nc1ccc(Cl)cc1)C1=Cc2ccccc2OC1,7,-8,11,-9,1,-1
COC(=O)c1c(-c2ccccc2)csc1NC(=O)c1ccco1,17,71*,3,8,-8,8
CCOC(=O)/C(=C/c1c2ccccc2cc2ccccc12)NC(=O)c1ccccc1,92*,-15,-5,.,-6,-97
O=C(N/N=C/c1cccc2ccccc12)c1n[nH]c2c1CCCC2,.,-5,.,.,.,.
COc1ccc(NC(=O)N(CCCN2CCOCC2)Cc2cccnc2)c(OC)c1,10,61*,14,-1,17,-17
O=C(COc1ccc([N+](=O)[O-])cc1Cl)NCCc1ccccc1,.,88*,.,.,.,.
N#CCSc1ccc(-c2nc3ccccc3[nH]2)cn1,.,-6,.,.,.,.
SMILES,IL1B cytotox,E-sel TNF inh,VCAM1 TNFa inh,HUVEC tox TNFa,NFkB transloc inh,IL1B NFkB pot
CN(CC(=O)NCc1ccncc1)S(=O)(=O)c1ccc(F)cc1,-34,16,?,100*,-29,29
CC1Cc2ccccc2N1C(=O)CSc1nnc2n1C(C)(C)Cc1ccccc1-2 (stereo unspecified),95*,-1,.,.,98*,-98
CCc1ccc(NC(=O)N(CCOC)C2CCN(C(C)=O)CC2)cc1,-4,-7,-10,-7,-5,5
Cn1nnnc1SCC(=O)Nc1cccc([N+](=O)[O-])c1,.,76*,.,.,.,.
C=CCOc1c2ccc(C(=O)NCc3ccccc3OC)cc2nn1C,-38,6,68*,72,1,-1
NC(=O)C1CCCN(C(=S)Nc2cccc3ccccc23)C1 (stereo unspecified),.,70*,.,.,.,.
O=C1c2cccc3c([N+](=O)[O-])ccc(c23)C(=O)N1c1ccc(Cl)cn1,83*,37,69*,30,30*,-30
O=c1[nH]c(/C=C\c2cccs2)nc(O)c1[N+](=O)[O-],.,-37,.,.,.,.
CCCn1nc(C(=O)OCC(=O)Nc2ncc(Cl)c(C)c2Cl)c2ccccc2c1=O,.,8,.,.,.,.
CC(C)(C)C1C/C(=C/c2ccccn2)C(=O)/C(=C/c2ccccn2)C1 (stereo unspecified),.,100*,.,.,.,.
CCOC(=O)/C(=N\Nc1cc(C(F)(F)F)ccc1Cl)N(CC)CC,-10,.,14,-8,-4,3
COc1ccc(S(=O)(=O)Nc2cc(OC)c(NC(=O)c3ccco3)cc2OC)cc1,-14,-5,6,-27,-43,43*
COc1ccc(CN2C(=O)[C@@H]3C(c4ccc(F)cc4)=NO[C@@H]3C2=O)cc1,12,-6,92*,.,4,-4
O=C(CCNC(=O)c1ccccc1Cl)Nc1nc(-c2ccccc2Cl)cs1,.,1,.,.,.,.
Cc1nnc(SCC(=O)NCc2ccco2)n1Cc1ccccc1,-27,-6,22,-23,-10,10
Cc1ccc(-n2c(=O)[nH]c3cc(C(=O)NC4CCN(Cc5ccccc5)CC4)ccc3c2=O)cc1,-52,-2,10,4,-2,2
CCCCN1C(=O)C2C3C=CC(C2C1=O)C1C2C(=O)N(CCCC)C(=O)C2C31 (stereo unspecified),.,72*,.,.,.,.
O=C(CCNC(=O)c1ccco1)Nc1ccc(N2CCOCC2)cc1,.,9,.,.,.,.
CCOC(=O)CN1C(=O)N[C@@H](c2ccccc2)C(C(=O)OC)=C1C,.,18,.,.,.,.
Cc1cc(=O)n(CC(C)O)c(O)c1C#N (stereo unspecified),89*,-30,0,-14,99*,-99
Cc1c(C)n(C(=O)CN2CCN(c3ccccc3)CC2)c2ccccc12,-14,12,-5,-5,-16,16
O=C(c1ccccc1C(F)(F)F)N1CCN(S(=O)(=O)c2ccccc2)CC1,-17,6,-1,-20,-1,1
COC(=O)c1ccccc1N1C(=O)[C@@H]2C(c3ccc(F)cc3)=NO[C@@H]2C1=O,5,68*,-5,-8,-3,3
CC/C(=N\NC(=O)c1ccc(-c2ccccc2)cc1)C12CC3CC(CC(C3)C1)C2,-20,.,-12,-11,1,-1
Cc1c(Cl)cnc(NC(=O)COC(=O)c2nn(C)c(=O)c3ccccc23)c1Cl,.,64*,.,.,.,.
Cn1cccc1/C=N/n1c(-c2ccccc2)n[nH]c1=S,9,-21,-14,-18,-8,8
CN(c1ccc(C(=O)N2CCCCC2)cc1)S(C)(=O)=O,12,0,9,-5,-9,9
